NCF1 inh = p47phox/p22phox peptide binding inhibitors, primary screen, biochemical, uHTS, NADPH oxidase regulatory subunit. actives 0.53% (n = 220,000). AID 1274, 2008. Neutrophil cytosol factor 1 (Homo sapiens), P14598. inhibition, % at 24.7 µM. fluorescence polarization, 2 h;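 active = inhibition above about 30%, limit read from the data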;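 also: 0% = p47phox with labelled peptide and 100% = labelled peptide alone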
Mcl1 Bid PPI = Mcl-1/Bid binding inhibitors, primary screen, biochemical, TR-FRET, 1536-well; actives 0.97% (n = 220,000); TR-FRET Mcl-1/Bid-Dy647 peptide binding; inhibition, % at 21.7 µM;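 active = compounds that cut the binding signal by more than half at the single screening dose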;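 also: His-tagged Mcl-1 with europium anti-His antibody binding Bid BH3 peptide; 0% = Mcl-1 plus peptide wells and 100% = peptide-only wells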
Mcl-1 Bim block = inhibitors of Bim peptide binding to Mcl-1, primary screen, biochemical, bead-based flow cytometry, multiplex | Induced myeloid leukemia cell differentiation protein Mcl-1 (Homo sapiens), Q07820 | Bim peptide-Mcl-1 binding | inhibition, % at 10 µM | actives 0.1% (n = 190,000) | AID 1009, 2008; in the data active = inhibition above about 40%;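 also: 0% = no compound tracer wells and 100% = peptide blocker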
14-3-3 Bad inh = inhibitors of 14-3-3 zeta/Bad binding, primary screen, biochemical, TR-FRET, bovine 14-3-3 zeta; 14-3-3 protein zeta/delta (Bos taurus), P63103; TR-FRET 14-3-3zeta/Dy647-pBad peptide displacement, 1 h; inhibition, % at 21.7 µM; actives 0.71% (n = 220,000);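 active = inhibition above about 70%, limit read from the data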;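 also: 0% = full 14-3-3 plus peptide FRET controls and 100% = background without 14-3-3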
Target sequence (P63103 whole entry, looked up): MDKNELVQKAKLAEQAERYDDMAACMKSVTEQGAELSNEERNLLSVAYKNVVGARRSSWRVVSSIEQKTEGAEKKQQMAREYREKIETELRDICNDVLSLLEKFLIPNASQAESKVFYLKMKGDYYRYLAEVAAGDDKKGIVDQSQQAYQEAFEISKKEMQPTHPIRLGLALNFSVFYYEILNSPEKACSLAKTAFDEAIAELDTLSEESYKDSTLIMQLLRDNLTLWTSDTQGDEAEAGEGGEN
Mcl1 Noxa PPI = Mcl-1/Noxa binding inhibitors, primary screen, biochemical, TR-FRET, 1536-well | actives 1.5% (n = 220,000) | Induced myeloid leukemia cell differentiation protein Mcl-1 (Homo sapiens), Q07820 | TR-FRET Mcl-1/Noxa peptide binding, 2 h | inhibition, % at 21.7 µM;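 active = compounds that cut the protein-peptide binding signal by more than 50% relative to plate controls in a single-dose test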;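 also: His-tagged Mcl-1 with rhodamine Noxa BH3 peptide and terbium anti-His antibody; 0% = Mcl-1 plus Noxa peptide wells and 100% = peptide-only wells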
* hit, by the source's call; nt = no result shown; [ ] = another dose, or the depositor's remark. Most compounds without a hit are left out; they make up all but 3.1% or so of the library.

SMILES	NCF1 inh	Mcl1 Bid PPI	Mcl-1 Bim block	14-3-3 Bad inh	Mcl1 Noxa PPI
C/C=C(\C)C(=O)Nc1cccc(C2=NOC3(C2)C[C@@H](C(N)=O)N(C(=O)/C(C)=C/C)C3)c1 (stereo partly drawn)	-8	-36	nt	1	1
O=C(CN1C(=O)S/C(=C/c2cc(Br)cs2)C1=O)N1CCOCC1	-7	-4	-1	-6	-9
CCOC(=O)c1cnc2ccc(C)cc2c1NCCO	43*	-9	-2	1	12
CCN(C(=O)Cc1cccs1)c1nnc(-c2cccnc2)s1	-23	-8	0	47	7
COc1ccc(-c2csc(/C(C#N)=C\c3ccc(O)c([N+](=O)[O-])c3)n2)cc1OC	-16	70*	nt	12	102*
CC(CN(C)Cc1nc(Cc2cccc(C(F)(F)F)c2)no1)CN1CCCC1 (stereo not drawn)	-13	-38	-1	-5	8
Nc1c(S(=O)(=O)c2cccs2)c2nc3ccccc3nc2n1/N=C/c1cccc(O)c1	-48	6	20	-5	73*
COc1ccc2c(c1O)-c1ccccc1CCN(C)C2	1	-3	-2	-1	-4
Cc1oc(-c2ccc(Cl)cc2)cc1-c1nn2c(-c3ccoc3C)nnc2s1	-48	55*	0	3	89*
COc1ccc(S(=O)(=O)N2CCCC(C(=O)NCc3ccc4c(c3)OCO4)C2)cc1 (stereo not drawn)	-5	-24	nt	3	11
O=C(C1CCCN(Cc2cccnc2)C1)N1CCCCC1 (stereo not drawn)	-9	52*	-5	26	1
COc1cccc2c(=O)c3cccc(N)c3[nH]c12	14	-29	1	2	74*
CN(C)CCCCOc1ccccc1F	-10	30	-2	11	26
Cc1ccc(NC(=O)CSc2nnc(C(F)(F)F)n2C)cc1[N+](=O)[O-]	5	-12	-2	5	0
CCOC(=O)c1nn(-c2ccccc2)c(=O)c2c(N)scc12	-20	-18	-1	-5	22
O=C(NCCN1C(=O)S/C(=C\c2ccc(Cl)c(Cl)c2)C1=O)c1cnccn1	1	-23	2	-13	58*
N#Cc1c2nc3ccccc3nc2n2cc(NC(=O)c3ccc(F)cc3)ccc12	55*	86*	12	78*[fluorescence artefact?]	111*
C/C(N)=C(/C#N)C(=O)CSc1nnc(-c2ccc3c(c2)OCO3)o1	42*	-32	1	8	19
N#Cc1ccc(CSc2nnc(NC(=O)c3ccc4ncsc4c3)s2)cc1	-8	-82	-6	86*	-97
COc1cc2c(cc1OC)CN(CC(=O)Nc1ccc(C#N)cc1)CC2	-21	98*	5	-17	6
O=C(O)c1ccc(Sc2nnc3ccccn23)c([N+](=O)[O-])c1	-8	-9	nt	5	-1
N#CC1=C(N)Oc2c(oc(CO)cc2=O)C1c1ccccc1[N+](=O)[O-] (stereo not drawn)	-10	-36	nt	2	-22
NC(=S)n1[nH]c(-c2ccc([N+](=O)[O-])cc2)c(N=Nc2ccccc2[N+](=O)[O-])c1=O	30*	90*	-174	65	84*
COc1ccc(CN2CCN(C(=O)CC(C)C)CC2)c(OC)c1OC	3	30	-1	73*	6
O=C(CCC1CCCCC1)NCc1ccc(F)cc1	-6	-2	-2	2	10
SMILES	NCF1 inh	Mcl1 Bid PPI	Mcl-1 Bim block	14-3-3 Bad inh	Mcl1 Noxa PPI
COc1cccc(/C=C/C(=O)OCC(=O)Nc2cccc(S(=O)(=O)N(C)C)c2)c1	-18	-30	0	95*	17
O=C(c1ccccc1)c1ccc2nc(-c3ccco3)c(-c3ccco3)nc2c1	-8	17	18	15	99*
Clc1ccc(-c2csc(N/N=C/c3cccnc3)n2)c(Cl)c1	-7	42	-3	6	58*
COc1ccc(-c2cc(CNS(=O)(=O)c3ccccc3)on2)cc1	-25	-3	-1	5	-17
O=C(COc1ccc([N+](=O)[O-])cc1)Nc1nnc(-c2cccnc2)s1	-20	-11	nt	20	69*
CSc1sc(-c2n[nH]c(=S)n2C)c2c1C=CCC2	4	-31	nt	6	37
COCCn1nnnc1CN1CCOCC1	-9	29	1	75*	34
O=S(=O)(c1ccc2c(c1)OCCO2)N1CCC(O)(c2ccc(Cl)cc2)CC1	-24	5	-4	-9	6
